From PubChem BioAssay (NCI)
The panel holds about 79,000 compounds, 15% with a hit somewhere; the sample as a whole holds those more often. Values without a mark were called inactive. Rule as the data show it: active = growth inhibition above about 70%; inactive = the rest.

Experiment: NCI Yeast Anticancer Drug Screen. Data for the rad50 strain (AID 155);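 also: 0% = growth of vehicle-only cultures of the same strain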
Conditions: S. cerevisiae rad50 strain growth inhibition; at 50.0 µM; stronger effect = higher value
Experimental: Growth inhibition of yeast strains with defined genetic alterations is measured as a screen for potential anti-cancer activity. Selected strains with alterations in DNA damage repair or cell cycle control were exposed to compounds and growth inhibition was measured relative to vehicle treated controls. The strain used in this assay is rad50

SMILES	growth inhibition
CCCCCCCC(=O)N(CC)CC	13.5%
CCOC(=O)c1cc(=O)[nH]c(N)n1	-6.4%
CC(C)CCCC(C)C1CCC2C3CCC4=CCCCC4(C)C3CCC12C (stereo not given)	4.6%
C=C(C)c1ccc(C(=C)C)cc1	-45.9%
O=[N+]([O-])c1cc2c(cc1O)[nH]c1cccc([N+](=O)[O-])c12	-2.25%
CN(c1cn(C2CC[C@@H](CO)O2)c(=O)[nH]c1=O)C1CCCCC1 (stereo not given in full)	-35.8%
O=c1oc2ccccc2[n+]([O-])c1-c1ccccc1	-9.9%
Nc1nc(N)nc(CC(=O)O)n1	-16.5%
CC(=O)[C@H]1CC[C@H]2[C@@H]3CC(=O)C4=CC(=O)CC[C@]4(C)[C@H]3C(=O)C[C@]12C	11.3%
CCN1c2nc3ccccc3nc2N(CC)c2nc3ccccc3nc21	-30.1%
CCCCC(N)CSSCC(N)CCCC (stereo not given)	-20.8%
CC(=O)c1cccc(N)c1	-26.9%
Nc1c(S(=O)(=O)O)cc2cc(S(=O)(=O)O)ccc2c1N	9.9%
N#CSC1C=CS(=O)(=O)C1 (stereo not given)	44.6%
c1ccc(SC2(Sc3ccccc3)CCCC2)cc1	-9.15%
CCC1([N+](=O)[O-])CC2C=CC1C2 (stereo not given)	2.2%
O=C(NCCCCCCCCCNC(=O)C12CC3CC(CC(C3)C1)C2)C12CC3CC(CC(C3)C1)C2	23.2%
CC(C)(O)c1cccc(I)c1	7.7%
Clc1cc(Cl)c2ncccc2c1	4.05%
Cc1cc(C)nc(N)n1	0.25%

SMILES	growth inhibition
CN(C)S(=O)(=O)C(C(N)=O)c1ccccc1 (stereo not given)	-8.75%
O=c1[nH]c2ccccc2[nH]1	-18.8%
O=C(COc1ccccc1[N+](=O)[O-])Nc1cccnc1	-18.9%
N#CC(c1cc2c(cc1Br)OCO2)N1CCOCC1 (stereo not given)	17.5%
CCCn1c(C)nc2cc(C(F)(F)F)cc(N)c21	14.3%
CCN(CC)CCC(C(=O)O)(c1ccccc1)C1(O)CCCC1 (stereo not given)	-7.5%
Cc1ccc(OCC(O)CN2CCN(c3ccc(C)cc3)CC2)cc1 (stereo not given)	26.6%
Cc1ccc(C2(c3ccc(C)cc3)OCC(C)(CBr)CO2)cc1	-30%
CCCCc1ccc(O)c(CN(CC)CC)c1	10.8%
O=C(CC(=O)n1nc(-c2ccccc2)c(N=Nc2ccccc2Cl)c1-c1ccccc1)Nc1ccc(Cl)cc1	-9.5%
CC1(C)CC(C)(O)N(CCc2ccccc2)C(=S)N1 (stereo not given)	-6.55%
COc1ccccc1NC(=O)C(/C=N/C(N)=S)=C(\C)O	-20.1%
C/C=C/C=N/SC(c1ccccc1)(c1ccccc1)c1ccccc1	9.35%
Nc1nc(-c2ccccc2)c(N=Nc2cccc(Cl)c2)s1	-10.7%
CN(C)c1ccc(-c2cc(C(=O)O)c3cc(I)ccc3n2)c(Cl)c1	45.9%
CC1S/C(=N\N=C\c2ccc(Cl)cc2)N=C1c1c(O)c2ccccc2oc1=O (stereo not given)	13.2%
Cc1nc2cc([N+](=O)[O-])ccc2c(NCCCN(C)C)c1C	6.6%
CCCOC(=O)CCCCC(=O)OCCC	11.6%
O=CNc1ccc(-c2ccc(NC=O)cc2)cc1	27.6%
O=c1[nH]c(Sc2ccccc2)nc2ccccc12	15.7%
